Source: PubChem BioAssay (NCATS)
Inconclusive results are not listed. Calls of active or inactive are those of the source. Calls follow the shape of the dose curve; as a rule, active = well fitted cell-killing curve with a large enough effect; inconclusive = small, poorly fitted or top-dose-only effect, or effect the other way; inactive = flat fitted curve, though single readings scatter.

Experiments:
Assay in all cases: Primary qHTS to identify gynecologic anti-cancer compounds using libraries of approved drugs and bioactive compounds (AID 1345084); also: nearly all actives have a fitted effect of over 55% in size
C33A = conditions: Gynecologic cancer cell panel viability, ATPlite luminescence, 48 h; series mostly up to 57.5 µM
Outline: (§1)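 48 h compound exposure at 37 C, 5% CO2; five-point qHTS. ATPlite luminescence readout of cell ATP.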

CAOV3 = conditions: Gynecologic cancer cell panel viability, ATPlite luminescence, 48 h; series mostly up to 57.5 µM
Outline: as §1

CASKI = conditions: Gynecologic cancer cell panel viability, ATPlite luminescence, 48 h; series mostly up to 57.5 µM
Outline: as §1

Es-2 = conditions: Gynecologic cancer cell panel viability, ATPlite luminescence, 48 h; series mostly up to 57.5 µM
Outline: as §1

HeLa = conditions: Gynecologic cancer cell panel viability, ATPlite luminescence, 48 h; series mostly up to 57.5 µM
Outline: as §1

Hek293T = conditions: Gynecologic cancer cell panel viability, ATPlite luminescence, 48 h, control line for the selectivity index; series mostly up to 57.5 µM
Outline: as §1

JEG-3 = conditions: Gynecologic cancer cell panel viability, ATPlite luminescence, 48 h; series mostly up to 57.5 µM
Outline: as §1

OV90 = conditions: Gynecologic cancer cell panel viability, ATPlite luminescence, 48 h; series mostly up to 57.5 µM
Outline: as §1

PA-1 = conditions: Gynecologic cancer cell panel viability, ATPlite luminescence, 48 h; series mostly up to 57.5 µM
Outline: as §1

SKOV3 = conditions: Gynecologic cancer cell panel viability, ATPlite luminescence, 48 h; series mostly up to 57.5 µM
Outline: as §1

Tov-21-G = conditions: Gynecologic cancer cell panel viability, ATPlite luminescence, 48 h; series mostly up to 57.5 µM
Outline: as §1

Tov112D = conditions: Gynecologic cancer cell panel viability, ATPlite luminescence, 48 h; series mostly up to 57.5 µM
Outline: as §1
% is scaled to controls: 0 for no effect and ±100 for the full control effect.

O=C(/C=C/c1ccc(O)cc1)OC1[C@H](O)CC(O)(C(=O)O)C[C@H]1O (stereo partly drawn)
inactive: Potency (C33A) | Potency (CAOV3) | Potency (CASKI) | Potency (Es-2) | Potency (HeLa) | Potency (Hek293T) | Potency (JEG-3) | Potency (OV90) | Potency (PA-1) | Potency (SKOV3) | Potency (Tov-21-G) | Potency (Tov112D)

COC(=O)N(C)c1c(N)nc(-c2nn(Cc3ccccc3F)c3ncccc23)nc1N
inactive: Potency (C33A) | Potency (CAOV3) | Potency (CASKI) | Potency (Es-2) | Potency (HeLa) | Potency (Hek293T) | Potency (JEG-3) | Potency (OV90) | Potency (PA-1) | Potency (SKOV3) | Potency (Tov-21-G) | Potency (Tov112D)

C/C=C(\C)C(=O)OCC1OC(OC2OC(COC(=O)/C(C)=C/C)C(OC3OC(CO)C(OC(=O)/C(C)=C/C)C(OC(=O)/C(C)=C/C)C3O)C(O)C2O)C(O)C(O)C1OC1OC(CO)C(OC(=O)/C(C)=C/C)C(OC(=O)/C(C)=C/C)C1O (stereo not drawn)
inactive: activity change, negative = cytotoxicity (C33A) -2.64% [at 11.6 µM] | activity change, negative = cytotoxicity (CAOV3) -7.6% [at 11.6 µM] | activity change, negative = cytotoxicity (CASKI) 2.92% [at 11.6 µM] | activity change, negative = cytotoxicity (Es-2) 9.5% [at 11.6 µM] | activity change, negative = cytotoxicity (HeLa) 29.5% [at 11.6 µM] | activity change, negative = cytotoxicity (Hek293T) -1.84% [at 11.6 µM] | activity change, negative = cytotoxicity (JEG-3) -2.52% [at 11.6 µM] | activity change, negative = cytotoxicity (OV90) -3.76% [at 11.6 µM] | activity change, negative = cytotoxicity (PA-1) 0.651% [at 11.6 µM] | activity change, negative = cytotoxicity (SKOV3) -11.6% [at 11.6 µM] | activity change, negative = cytotoxicity (Tov-21-G) 9.19% [at 11.6 µM] | activity change, negative = cytotoxicity (Tov112D) -1.35% [at 11.6 µM]

CC1CCC2(C(=O)O)CCC3(C)C(=CCC4C5(C)CCC(O)C(C)(CO)C5CCC43C)C2C1(C)O (stereo not drawn)
inactive: Potency (C33A) | Potency (CAOV3) | Potency (CASKI) | Potency (Es-2) | Potency (HeLa) | Potency (Hek293T) | Potency (JEG-3) | Potency (OV90) | Potency (PA-1) | Potency (SKOV3) | Potency (Tov-21-G) | Potency (Tov112D)

O=C(OC[C@H]1O[C@H](O[C@]2(CO)O[C@H](CO)[C@@H](O)[C@@H]2O)[C@H](O)[C@@H](O)[C@@H]1O)c1ccccc1
inactive: Potency (C33A) | Potency (CAOV3) | Potency (CASKI) | Potency (Es-2) | Potency (HeLa) | Potency (Hek293T) | Potency (JEG-3) | Potency (OV90) | Potency (PA-1) | Potency (SKOV3) | Potency (Tov-21-G) | Potency (Tov112D)

C[C@H](N)C(=O)N[C@@H](Cc1ccc(O)cc1)C(=O)N1CCC[C@H]1C(=O)NCC(=O)N[C@@H](CCCCN)C(=O)N[C@@H](Cc1ccccc1)C(N)=O
inactive: activity change, negative = cytotoxicity (C33A) 10.6% [at 11.6 µM] | activity change, negative = cytotoxicity (CAOV3) 7.8% [at 11.6 µM] | activity change, negative = cytotoxicity (CASKI) 6.63% [at 11.6 µM] | activity change, negative = cytotoxicity (Es-2) 2.05% [at 11.6 µM] | activity change, negative = cytotoxicity (HeLa) 3.06% [at 11.6 µM] | activity change, negative = cytotoxicity (Hek293T) 13% [at 11.6 µM] | activity change, negative = cytotoxicity (JEG-3) 1.3% [at 11.6 µM] | activity change, negative = cytotoxicity (OV90) 1.27% [at 11.6 µM] | activity change, negative = cytotoxicity (PA-1) 3.5% [at 11.6 µM] | activity change, negative = cytotoxicity (SKOV3) 32.3% [at 11.6 µM] | activity change, negative = cytotoxicity (Tov-21-G) 1.95% [at 11.6 µM] | activity change, negative = cytotoxicity (Tov112D) 5.22% [at 11.6 µM]

CC1(C)CC[C@]2(C(=O)O[C@@H]3O[C@H](CO)[C@@H](O)[C@H](O)[C@H]3O)CC[C@]3(C)C(=CCC4[C@@]5(C)C[C@@H](O)[C@H](O)C(C)(C)C5[C@H](O)C[C@]43C)[C@@H]2[C@@H]1O (stereo partly drawn)
inactive: Potency (C33A) | Potency (CAOV3) | Potency (CASKI) | Potency (Es-2) | Potency (HeLa) | Potency (Hek293T) | Potency (JEG-3) | Potency (OV90) | Potency (PA-1) | Potency (SKOV3) | Potency (Tov-21-G) | Potency (Tov112D)

O=C(Nc1ccn[nH]1)c1c(F)cccc1F
inactive: Potency (C33A) | Potency (CAOV3) | Potency (CASKI) | Potency (Es-2) | Potency (HeLa) | Potency (Hek293T) | Potency (JEG-3) | Potency (OV90) | Potency (PA-1) | Potency (SKOV3) | Potency (Tov-21-G) | Potency (Tov112D)

C=C1CCCC2(C)CC3(OC)OC(=O)C(C)=C3CC12 (stereo not drawn)
inactive: Potency (C33A) | Potency (CAOV3) | Potency (CASKI) | Potency (Es-2) | Potency (HeLa) | Potency (Hek293T) | Potency (JEG-3) | Potency (OV90) | Potency (PA-1) | Potency (SKOV3) | Potency (Tov-21-G) | Potency (Tov112D)

COc1cc2occc2c(O[C@@H]2O[C@H](CO)[C@@H](O)[C@H](O)[C@H]2O)c1CCC(=O)O
inactive: Potency (C33A) | Potency (CAOV3) | Potency (CASKI) | Potency (Es-2) | Potency (HeLa) | Potency (Hek293T) | Potency (JEG-3) | Potency (OV90) | Potency (PA-1) | Potency (SKOV3) | Potency (Tov-21-G) | Potency (Tov112D)

COC(=O)N[C@H](C(=O)N1[C@@H]2CC[C@@H](C2)[C@H]1c1nc2ccc(-c3ccc4c(c3)C(F)(F)c3cc(-c5cnc([C@@H]6CCC7(CC7)N6C(=O)[C@@H](NC(=O)OC)C(C)C)[nH]5)ccc3-4)cc2[nH]1)C(C)C
inactive: Potency (C33A) | Potency (CAOV3) | Potency (CASKI) | Potency (Es-2) | Potency (HeLa) | Potency (Hek293T) | Potency (JEG-3) | Potency (OV90) | Potency (PA-1) | Potency (SKOV3) | Potency (Tov-21-G) | Potency (Tov112D)

C[C@H](O)[C@H](O)/C=C/c1cccc(O)c1CO
inactive: Potency (C33A) | Potency (CAOV3) | Potency (CASKI) | Potency (Es-2) | Potency (HeLa) | Potency (Hek293T) | Potency (JEG-3) | Potency (OV90) | Potency (PA-1) | Potency (SKOV3) | Potency (Tov-21-G) | Potency (Tov112D)

C=C1CC2C(C)(CCC(=O)O)C(C(C)(C)O)CCC2(C)C2C(=O)OC(C)(C(=O)OC)C(=O)C12C (stereo not drawn)
inactive: Potency (C33A) | Potency (CAOV3) | Potency (CASKI) | Potency (Es-2) | Potency (HeLa) | Potency (Hek293T) | Potency (JEG-3) | Potency (OV90) | Potency (PA-1) | Potency (SKOV3) | Potency (Tov-21-G) | Potency (Tov112D)

COc1ccc(-c2c(-c3cc(C(=O)O)ccn3)ncn2C)cc1
inactive: Potency (C33A) | Potency (CAOV3) | Potency (CASKI) | Potency (Es-2) | Potency (HeLa) | Potency (Hek293T) | Potency (JEG-3) | Potency (OV90) | Potency (PA-1) | Potency (SKOV3) | Potency (Tov-21-G) | Potency (Tov112D)
